Assay [1] deals with Wnt5a (protein binding on small-molecule microarray). In words: small molecules binding Wnt5a protein – biophysical, small-molecule microarray, 635/667 nm fluorescence, primary screen (AID 1142).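 Further: fluorescence read at 667 nm with signal to noise per printed feature.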 The following applies: 635 nm fluorescence, higher = more signal.
Assay [2] is described as follows: ATP-based viability of Huh7 replicon cells – cell-based, CellTiter-Glo luminescence, basal, 48 h, cytotoxicity control for HCV replication inhibitor project, primary screen (AID 1143).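 Further: Huh7 hepatoma cells carrying a hepatitis C replication reporter with no stimulus; test concentration not given here.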 The following applies: higher = more signal, called active from +8 up or from −8 down. In general terms: Replicon systems follow genome replication, usually without infectious particles.

Assay [3] is described as follows: Pseudomonas biofilm growth suppression – PAO1 strain, BacTiter-Glo luminescence, LB-PBS, primary screen (AID 1144). The following applies: P. aeruginosa PAO1 biofilm, 12 h, higher = more signal.
Assay [4] in a line: basal CRE-LacZ reporter activity in PC12 – cell-based, unstimulated, primary screen (AID 1145). Particulars: no forskolin, luminescence, 4.5 h, higher = more signal, called active from +8 up or from −8 down.
Assay [5] can be described thus: forskolin-driven CRE-LacZ activity in PC12 – cell-based, CRE-LacZ reporter, forskolin-stimulated, primary screen (AID 1146).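 Further: PC12 cells with 6xCRE LacZ reporter stimulated by forskolin 10 µM; beta-galactosidase reporter signal reflecting CREB driven transcription.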 The following applies: luminescence, 4.5 h, higher = more signal, called active from +8 up or from −8 down.
Assay [6] has as its target Streptavidin (Streptomyces avidinii) (UniProt P22629). In words: compounds binding control protein streptavidin – biophysical, small-molecule microarray, 635/667 nm fluorescence, artefact control for SMM compound annotation, primary screen (AID 1147).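 Further: signal reflects streptavidin binding to arrayed compounds as a control protein.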 Particulars: higher = more signal.
The nature of assay [7]: probe aInhba binding on compound microarray – biochemical, small-molecule microarray, 635/667 nm fluorescence, primary screen (AID 1148).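 Further: score merges 667nm spot fluorescence with signal-to-noise for antibody binding to printed compounds.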 Particulars: higher = more signal.
Assay [8] has as its target Torsin-1A (Homo sapiens) (UniProt O14656). In words: TOR1A wild-type binding on microarray – cell lysate, small-molecule microarray, lysate, 635/667 nm, primary screen (AID 1149). The following applies: COS7 hTOR1A-WT lysate, 635 nm fluorescence, higher = more signal.
For assay [9] the target is unchanged. In words: torsin A mutant lysate binding on microarrays – cell lysate, small-molecule microarray, COS7 lysate, 635/667 nm fluorescence, primary screen (AID 1150).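 Further: score pools 667 nm emission and signal to noise measuring lysate protein binding.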 The following applies: COS7 hTOR1A mutant lysate, 635 nm fluorescence, higher = more signal.
The test system of assay [10] is Sonic hedgehog protein (Shh). In words: Sonic hedgehog microarray binding compounds – biochemical, small-molecule microarray, 635/667 nm fluorescence, primary screen (AID 1151).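 Further: Shh protein binding to compounds spotted on small-molecule microarray slides; score combines spot fluorescence intensity with signal-to-noise across triplicate slides.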 The following applies: 635 nm fluorescence, higher = more signal.
Assay [11] can be described thus: optical density shifts of acrAB sulA E. coli – strain DRC41, OD650, 48 h, E. coli filamentation inducer project, primary screen (AID 1152).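 Further: E. coli MC1000 strain DRC41 lacking acrAB efflux pump and sulA.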 The following applies: higher = more signal, called active from +8 up or from −8 down.
Assay [12] is described as follows: probe aLefty1 binding on compound microarray – biochemical, small-molecule microarray, 635/667 nm fluorescence, primary screen (AID 1153).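 Further: score merges spot fluorescence with signal-to-noise ratio from the scanned slide images.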 Particulars: higher = more signal.
Assay [13] in a line: plasmodial surface anion channel blockers, osmotic lysis – cell-based, P. falciparum Indochina, OD700, 1 h, primary screen (AID 1154). Particulars: P. falciparum Indochina infected RBC osmotic lysis, higher = more signal, called active from +8 up or from −8 down.
A short description of assay [14]: plasmodial surface anion channel blockers, osmotic lysis – cell-based, P. falciparum Indochina, OD700, 2 h, primary screen (AID 1155).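 Further: lysis reports solute entry through the parasite surface anion channel PSAC.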 Particulars: P. falciparum Indochina infected erythrocytes, higher = more signal, called active from +8 up or from −8 down.
Assay [15] is described as follows: changes in parasitized red cell lysis, either direction – P. falciparum Indochina, OD700, 3 h, PSAC antagonist project, primary screen (AID 1156). The following applies: P. falciparum-infected erythrocytes, osmotic lysis, higher = more signal, called active from +8 up or from −8 down.
Assay [16] can be described thus: plasmodial surface anion channel blockers, osmotic lysis – cell-based, P. falciparum Indochina, OD700, 18 h, primary screen (AID 1157). Particulars: P. falciparum Indochina infected erythrocytes, osmotic lysis OD700, 18 h; higher = more signal, called active from +8 up or from −8 down.
Assay [17] in a line: S6 kinase pathway phospho-S6 level changes – cell-based, A549, cytoblot, luminescence, serum-stimulated, primary screen (AID 1158).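 Further: serum-stimulated A549 lung adenocarcinoma cells; signal is phosphorylated S6 detected by cytoblot immunostaining with HRP secondary.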 The following applies: 5 h, higher = more signal.
For assay [18], the target named is NADPH oxidase 2 (Homo sapiens) (UniProt P04839). In words: compounds shifting NOX2 Amplex Red fluorescence – cell-based, HEK293-NOX2, PMA-stimulated, NOX inhibitor project, primary screen (AID 1159). Further: test concentration not given here. The following applies: 45 min, higher = more signal, called active from +8 up or from −8 down.
Sequence of NADPH oxidase 2 (Homo sapiens) (P04839 whole entry, looked up): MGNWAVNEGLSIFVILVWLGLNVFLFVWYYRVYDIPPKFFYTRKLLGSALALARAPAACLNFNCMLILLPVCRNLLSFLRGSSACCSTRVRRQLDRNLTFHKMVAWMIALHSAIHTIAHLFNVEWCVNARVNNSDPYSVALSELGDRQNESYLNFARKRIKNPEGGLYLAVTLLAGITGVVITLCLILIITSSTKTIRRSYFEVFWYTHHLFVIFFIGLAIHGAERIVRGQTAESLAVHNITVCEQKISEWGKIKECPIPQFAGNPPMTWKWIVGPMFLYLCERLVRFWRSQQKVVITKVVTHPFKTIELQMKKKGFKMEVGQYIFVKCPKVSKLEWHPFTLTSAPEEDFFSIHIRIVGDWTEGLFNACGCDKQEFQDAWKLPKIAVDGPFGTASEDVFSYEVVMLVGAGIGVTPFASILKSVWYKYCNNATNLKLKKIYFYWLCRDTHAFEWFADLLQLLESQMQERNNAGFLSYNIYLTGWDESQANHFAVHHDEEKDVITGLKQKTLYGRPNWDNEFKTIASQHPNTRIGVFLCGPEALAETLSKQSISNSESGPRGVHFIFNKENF
For assay [19], the target named is NADPH oxidase 4 (Homo sapiens) (UniProt Q9NPH5). In words: compounds shifting NOX4 Amplex Red fluorescence – cell-based, HEK293-NOX4, tetracycline-induced, NOX inhibitor project, primary screen (AID 1160). Particulars: HEK293-NOX4, Amplex Red H2O2 fluorescence, 45 min; higher = more signal, called active from +8 up or from −8 down.
Sequence of NADPH oxidase 4 (Homo sapiens) (Q9NPH5 whole entry, looked up): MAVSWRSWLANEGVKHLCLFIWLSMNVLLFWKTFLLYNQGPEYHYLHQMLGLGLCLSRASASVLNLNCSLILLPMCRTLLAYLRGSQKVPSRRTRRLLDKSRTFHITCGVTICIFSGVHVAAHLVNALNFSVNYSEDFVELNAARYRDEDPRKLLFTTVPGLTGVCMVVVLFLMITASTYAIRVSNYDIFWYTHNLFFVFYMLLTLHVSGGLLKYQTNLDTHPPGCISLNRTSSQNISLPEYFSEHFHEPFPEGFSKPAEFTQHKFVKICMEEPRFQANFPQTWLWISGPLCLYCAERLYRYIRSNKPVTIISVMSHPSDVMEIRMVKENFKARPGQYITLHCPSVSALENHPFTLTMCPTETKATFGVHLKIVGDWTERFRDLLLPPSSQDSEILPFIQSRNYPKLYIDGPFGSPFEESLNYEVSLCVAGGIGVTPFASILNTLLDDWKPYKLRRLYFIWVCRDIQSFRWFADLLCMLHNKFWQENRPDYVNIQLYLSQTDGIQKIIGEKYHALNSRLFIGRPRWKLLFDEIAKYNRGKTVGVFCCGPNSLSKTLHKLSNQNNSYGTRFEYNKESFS
Assay [20] deals with NADPH oxidase 5 (Homo sapiens) (UniProt Q96PH1). In words: compounds shifting NOX5 Amplex Red fluorescence – cell-based, HEK293-NOX5, NOX inhibitor project, primary screen (AID 1161). The following applies: HEK293-NOX5, ionomycin, 45 min, higher = more signal.
Sequence of NADPH oxidase 5 (Homo sapiens) (Q96PH1 whole entry, looked up): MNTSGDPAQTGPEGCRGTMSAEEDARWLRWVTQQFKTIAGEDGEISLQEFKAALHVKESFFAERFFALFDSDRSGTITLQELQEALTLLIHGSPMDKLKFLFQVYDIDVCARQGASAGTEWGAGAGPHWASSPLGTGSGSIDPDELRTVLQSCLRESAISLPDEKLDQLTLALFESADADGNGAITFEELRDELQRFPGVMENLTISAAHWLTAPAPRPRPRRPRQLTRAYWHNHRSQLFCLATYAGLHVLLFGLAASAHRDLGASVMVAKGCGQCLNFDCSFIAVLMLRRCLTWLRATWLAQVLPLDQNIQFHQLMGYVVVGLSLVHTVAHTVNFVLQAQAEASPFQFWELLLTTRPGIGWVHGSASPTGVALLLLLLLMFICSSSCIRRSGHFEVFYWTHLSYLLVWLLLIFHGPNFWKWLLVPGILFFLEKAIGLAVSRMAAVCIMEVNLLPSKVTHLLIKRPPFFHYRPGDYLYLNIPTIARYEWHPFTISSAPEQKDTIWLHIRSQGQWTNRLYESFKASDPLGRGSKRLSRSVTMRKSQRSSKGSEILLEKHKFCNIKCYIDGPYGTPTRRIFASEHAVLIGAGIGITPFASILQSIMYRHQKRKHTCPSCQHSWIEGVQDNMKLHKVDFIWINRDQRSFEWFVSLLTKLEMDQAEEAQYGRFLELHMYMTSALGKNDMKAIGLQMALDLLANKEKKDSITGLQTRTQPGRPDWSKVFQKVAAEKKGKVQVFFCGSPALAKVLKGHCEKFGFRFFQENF

Active and inactive are the calls of the source. Unless noted, how the calls were made is not given here.

Sequence of Streptavidin (Streptomyces avidinii) (P22629 whole entry, looked up): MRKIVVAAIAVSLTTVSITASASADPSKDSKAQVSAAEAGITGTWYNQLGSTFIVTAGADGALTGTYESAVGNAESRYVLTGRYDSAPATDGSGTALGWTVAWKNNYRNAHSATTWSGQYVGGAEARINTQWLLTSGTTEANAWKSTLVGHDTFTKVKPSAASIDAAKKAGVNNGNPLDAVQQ
Sequence of Torsin-1A (Homo sapiens) (O14656 whole entry, looked up): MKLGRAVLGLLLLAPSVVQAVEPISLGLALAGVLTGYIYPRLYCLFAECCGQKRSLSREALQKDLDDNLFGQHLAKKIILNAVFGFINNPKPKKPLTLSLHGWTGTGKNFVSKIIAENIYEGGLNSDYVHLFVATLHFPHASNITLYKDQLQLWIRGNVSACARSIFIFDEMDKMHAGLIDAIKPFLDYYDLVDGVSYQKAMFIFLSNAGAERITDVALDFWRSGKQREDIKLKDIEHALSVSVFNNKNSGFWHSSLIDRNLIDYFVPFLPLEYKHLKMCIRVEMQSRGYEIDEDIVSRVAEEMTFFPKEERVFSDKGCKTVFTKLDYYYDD

Regarding `COc1ccc(-c2cc3c(c(-c4ccc(Oc5ccccc5)cc4)n2)[Si](C(C)C)(C(C)C)OC3)cn1`, the composite z-score in assay [1] is -0.394; in assay [6] it was 0.114; in assay [7] it was 0.038; with Torsin-1A (Homo sapiens) [8], -0.664; in the assay with Torsin-1A (Homo sapiens) [9], -0.336; in assay [10], 1.08. This compound also returned a composite z-score in assay [12] of 0.0004. The z-score is -1.11 (inactive) in assay [2]; -0.0233 (inactive) in assay [3]; -0.127 (inactive) in [4]; -0.0129 (inactive) in [5]; -1.14 (inactive) in assay [11]; 2.85 (inactive) in assay [13]. Also, the z-score in [14] is 1.54 (inactive); in [15] it was 0.208 (inactive); in assay [16], 0.85 (inactive); in assay [17] it was -0.837; in assay [18], 0.476 (inactive); in assay [19], 0.412 (inactive). Moreover, the z-score in [20] amounted to 0.179.
With `NCCCCCCNC(=O)[C@@H]1C[C@@H]2C(=O)NCC(=O)N2[C@@H]1c1ccc(O)cc1`, the composite z-score in [1] is 0.387; in [6], 0.718; in [7], -0.104; in the assay with Torsin-1A (Homo sapiens) [8], 1.3; with Torsin-1A (Homo sapiens) [9] it was 0.665; in assay [10], 2.18. Further, the composite z-score in assay [12] is -0.0126. Further, the z-score was -0.402 (inactive) in [2]; -2.2 (inactive) in [3]; -1.07 (inactive) in assay [4]; 0.0413 (inactive) in assay [5]; 0.812 (inactive) in assay [11]; 0.846 (inactive) in assay [13]. Besides, the z-score in assay [14] is 1.04 (inactive); in [15], 4.22 (inactive); in [16], 0.497 (inactive); in [17] it was 0.257; in [18] it was -0.302 (inactive); in [19] it was 0.4 (inactive). Besides, the z-score in assay [20] worked out at 0.182.
Turning to `CC(C)=CCCC(C)=CC(O)C1C=CC2C(=O)N(C)C(=O)C2N1Nc1ccccc1` (stereo not given), the composite z-score in assay [1] is 0.485; in assay [6], 1.87; in assay [7] it was 0.115; in the assay with Torsin-1A (Homo sapiens) [8], -0.365; with Torsin-1A (Homo sapiens) [9], 0.178; in assay [10], 1.32. In assay [12], this compound showed a composite z-score of 0.525. For the same compound, the z-score in assay [2] is -2.96 (inactive); in [3], -0.545 (inactive); in assay [4] it was -0.333 (inactive); in assay [5], -0.465 (inactive); in assay [11], -1.5 (inactive); in [13], 7.27 (inactive). For the same compound, the z-score in assay [14] is 2.86 (inactive); in [15], 0.977 (inactive); in [16] it was 1.93 (inactive); in assay [17] it was -0.595; in assay [18], -1.51 (inactive); in assay [19] it was -3.97 (inactive). Besides, the z-score in assay [20] was -1.98.
`O=C1N(Cc2ccccc2)c2ccccc2[C@@H]2OC(c3ccc(OCCCO)cc3)=N[C@]12CCS(=O)(=O)c1ccccc1`: the composite z-score was 0.443 in [1]; 0.209 in assay [6]; -0.0719 in [7]; 0.216 with Torsin-1A (Homo sapiens) [8]; 0.726 in the assay with Torsin-1A (Homo sapiens) [9]; 0.695 in [10]. Moreover, the composite z-score in assay [12] was determined as 0.387. Further, the z-score in [2] was -2.24 (inactive); in assay [3], -0.19 (inactive); in [4], 3.13 (inactive); in assay [5] it was -0.406 (inactive); in assay [11], -0.355 (inactive); in [13], 24.7 (active). Also, the z-score in assay [14] was 13.3 (active); in assay [15], 1.79 (inactive); in [16], 1.57 (inactive); in assay [17], 0.0582; in assay [18] it was 0.22 (inactive); in assay [19], 1.32 (inactive). Besides, in assay [20], the z-score is 1.96.
`Cc1ccc(S[C@]2(C(=O)NCCCN(C)C)CC(=O)N(Cc3ccccc3C(F)(F)F)[C@@H]2c2ccc(CO)cc2)cc1`: the composite z-score in assay [1] was -0.197; in [6], -0.0283; in assay [7] it was -0.0791; in the assay with Torsin-1A (Homo sapiens) [8] it was -0.544; with Torsin-1A (Homo sapiens) [9], 0.801; in assay [10], -0.548. Moreover, the composite z-score in assay [12] turned out to be 0.337. For the same compound, the z-score is 0.312 (inactive) in assay [2]; 1.08 (inactive) in [3]; -0.295 (inactive) in assay [4]; 0.358 (inactive) in assay [5]; 0.674 (inactive) in assay [11]; 0.926 (inactive) in [13]. Besides, the z-score in assay [14] was 0.479 (inactive); in assay [15], 0.298 (inactive); in [16], -0.0133 (inactive); in [17], 0.104; in assay [18], -6.22 (inactive); in assay [19], 0.165 (inactive). Besides, the z-score in [20] was 0.526.
In the case of `COCCOC(=O)N1C(=O)[C@@]2(c3cc(C#CCC(C(=O)OC)C(=O)OC)ccc31)[C@H](c1ccccc1OCCO)N1[C@H](c3ccccc3)[C@H](c3ccccc3)OC(=O)[C@H]1[C@@H]2C(=O)NC[C@H](O)c1ccccc1`, the composite z-score stood at 0.851 in assay [1]; 0.0919 in assay [6]; 0.158 in assay [7]; 0.555 with Torsin-1A (Homo sapiens) [8]; 0.389 with Torsin-1A (Homo sapiens) [9]; 1.98 in assay [10]. In addition, the composite z-score in assay [12] was 0.557. The z-score in assay [2] is -4.23 (inactive); in assay [3], 0.166 (inactive); in assay [4], -0.195 (inactive); in [5], 2.22 (inactive); in assay [11], -0.165 (inactive); in assay [13], 1.95 (inactive). Moreover, the z-score was 1.35 (inactive) in [14]; -0.0048 (inactive) in assay [15]; 0.781 (inactive) in [16]; 0.213 in assay [17]; 1.57 (inactive) in assay [18]; 1.07 (inactive) in [19]. For the same compound, the z-score in assay [20] is 1.41.
Consider `COc1cc2c(cc1OC)CN(C(=O)[C@H]1[C@@H]3C(=O)O[C@@H](c4ccccc4)[C@@H](c4ccccc4)N3[C@@H](c3ccc(O)cc3)[C@]13C(=O)Nc1ccccc13)CC2`, for which the composite z-score in assay [1] is 0.0185; in [6] it was -0.805; in [7] it was 0.417; with Torsin-1A (Homo sapiens) [8], 0.191; with Torsin-1A (Homo sapiens) [9], 1.36; in assay [10], 0.931. Besides, the composite z-score in assay [12] came to 0.0036. For the same compound, the z-score in [2] was -1.57 (inactive); in assay [3], -0.219 (inactive); in assay [4], 0.358 (inactive); in assay [5], 0.282 (inactive); in [11], -0.444 (inactive); in assay [13], 0.734 (inactive). Besides, the z-score in assay [14] is -0.397 (inactive); in [15], -0.473 (inactive); in [16], 0.801 (inactive); in assay [17], 0.0493; in assay [18], 0.96 (inactive); in assay [19], 0.754 (inactive). Moreover, the z-score in assay [20] stood at 1.37.
As to `CC(=O)NCCCC[C@@H]1NC(=O)[C@@H]2C[C@H](C(=O)NCCCCCNC(=O)CS)[C@H](c3cccc(OCCO)c3)N2C1=O`, the composite z-score was -0.149 in assay [1]; -0.526 in assay [6]; -0.101 in assay [7]; 0.653 with Torsin-1A (Homo sapiens) [8]; 0.541 with Torsin-1A (Homo sapiens) [9]; 1.62 in [10]. For the same compound, the composite z-score in assay [12] turned out to be 0.0536. Besides, the z-score in assay [2] was -1.12 (inactive); in [3] it was -0.617 (inactive); in assay [4], -1.48 (inactive); in assay [5], -1.4 (inactive); in assay [11], 1.52 (inactive); in assay [13], 1.33 (inactive). The z-score in [14] was -0.202 (inactive); in assay [15], 0.344 (inactive); in assay [16] it was -1.85 (inactive); in assay [17] it was 0.697; in assay [18], -1.05 (inactive); in [19], 0.489 (inactive). Also, the z-score in [20] was determined as 0.0642.

Source of the values: PubChem BioAssay.
